In the library only some 1.9% were active in any assay of this set; here they are far more common.
ALOX15 inhib: inhibitors of human 15-lipoxygenase (ALOX15) | P16050 | purified 15hLO-1, xylenol orange hydroperoxide absorbance | Potency, µM (series often up to 57.1 µM), without a hit: top-dose activity change, negative = inhibition, hits mostly inhibitors | 74,000 tested, 1.4% active; note: potency is the fitted concentration of half-maximal effect; % is set by controls: 0 for no effect and ±100 for the full control effect; nearly all actives have a fitted effect of over 55% in size
Target sequence (P16050 whole entry, looked up): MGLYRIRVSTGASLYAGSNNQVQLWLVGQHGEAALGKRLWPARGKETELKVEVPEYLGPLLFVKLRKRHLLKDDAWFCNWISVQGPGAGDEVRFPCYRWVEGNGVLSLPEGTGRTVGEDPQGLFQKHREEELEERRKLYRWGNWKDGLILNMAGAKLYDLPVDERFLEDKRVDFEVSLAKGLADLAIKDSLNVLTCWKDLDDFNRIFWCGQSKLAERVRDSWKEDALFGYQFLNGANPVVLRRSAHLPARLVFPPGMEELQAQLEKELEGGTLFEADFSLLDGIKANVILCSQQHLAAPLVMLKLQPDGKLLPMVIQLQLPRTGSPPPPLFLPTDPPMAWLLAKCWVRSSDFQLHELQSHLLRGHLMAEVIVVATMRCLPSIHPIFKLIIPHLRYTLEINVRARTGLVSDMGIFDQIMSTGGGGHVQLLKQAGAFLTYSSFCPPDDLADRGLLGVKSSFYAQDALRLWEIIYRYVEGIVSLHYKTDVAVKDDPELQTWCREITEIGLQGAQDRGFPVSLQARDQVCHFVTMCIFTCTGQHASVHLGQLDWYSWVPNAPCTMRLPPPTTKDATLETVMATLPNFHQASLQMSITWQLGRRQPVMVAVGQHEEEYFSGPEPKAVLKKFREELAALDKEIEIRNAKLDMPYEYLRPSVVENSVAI
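Compounds were preincubated 15 min at room temperature with 40 nM purified human enzyme (25 mM Hepes pH 7.5, 0.01% Triton X-100); 50 uM arachidonic acid reacted 6 min. Fe-xylenol orange detection, 30 min, absorbance ratio 573/405 nm.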
Pol III holo inh: inhibitors of bacterial DNA polymerase III holoenzyme; AID 603; Potency, µM (top dose mostly 57.1 µM), for inactives: top-dose activity change, negative = inhibition; reconstituted DNA polymerase III holoenzyme replication, biochemical; 71,000 tested, 0.25% active; note: potency is the fitted concentration of half-maximal effect; % is set by controls: 0 for no effect and ±100 for the full control effect
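Reconstituted *E. coli* holoenzyme (0.35 nM Pol III, 1 nM beta, 154 nM SSB, 2 nM primase) was preincubated with compound for 15 min at RT. Synthesis on 1.4 nM ssM13Gori ran 35 min, then was stopped with PicoGreen/EDTA and read as dsDNA fluorescence.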
Hsp90 Hop PPI: changes Hsp90-Hop TPR2A binding signal, up or down; 71,000 tested, 0.44% active; Potency, µM (titrated, usually from 57 µM), for inactives: top-dose activity change, negative = inhibition; AlphaScreen TPR2A-His6 binding biotin-Hsp90 C-terminal peptide; AID 595; active = well fitted curve in either direction with a large enough effect; inconclusive = small, poorly fitted or top-dose-only effect, or another doubt; note: potency is the fitted concentration of half-maximal effect; % is set by controls: 0 for no effect and ±100 for the full control effect
TsaE inh: displaces an ADP probe from E. coli YjeE (TsaE); purified YjeE enzyme, qHTS inhibition assay; Potency, µM; 71,000 tested, 0.05% active
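Fluorescence polarization of a BODIPY Texas Red–ADP probe (2 uM) bound to purified YjeE (10 uM) was read after 15 min room-temperature incubation with compounds. Loss of polarization marks inhibitors; ADP serves as titrated control.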
BRCT PPI red: disrupts BRCA1 BRCT binding to phosphoprotein, red fluorophore readout | P38398 | BRCT-phosphopeptide binding, red fluorescence polarization | Potency, µM (doses to about 76.9 µM), for the others: top-dose activity change, negative = inhibition, actives largely listed as inhibitors | 75,000 tested, 0.03% active | AID 892; note: % is set by controls: 0 for no effect and ±100 for the full control effect
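Fluorescence polarization: 100 nM His-tagged BRCA1 BRCT with 100 nM TAMRA-labelled phospho-BACH1 decapeptide, phosphate buffer pH 7.3 with 150 mM NaCl, DTT, 0.01% Tween 20; 12 min RT. Binding inhibition seen as FP decrease.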
BRCT PPI green: blocks human BRCA1 BRCT binding to phosphopeptide, green readout; P38398; BRCA1 BRCT-phosphopeptide binding, green fluorescence polarization; Potency, µM (doses to about 76.9 µM), without a hit: at the top dose activity change, negative = inhibition, actives largely listed as inhibitors; 75,000 tested, 0.05% active;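 note: potency is the fitted concentration of half-maximal effect; plate controls were peptide without protein for full effect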
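Compounds were incubated for 12 min at room temperature with a complex of 100 nM fluorescein-tagged pBACH1 decapeptide and 250 nM His-tagged BRCT protein. Buffer was phosphate pH 7.3 with EDTA, DTT and Tween 20. Disruption of binding lowers the polarization signal.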
Active calls of the source: *; i = inactive; ? = inconclusive; . = no result shown; ! = not active in a repeat; [ ] = remark or other dose. Unless noted, calls come from the whole dose curve; as a rule, active = well fitted curve in the direction sought with a large enough effect; inconclusive = small, poorly fitted or top-dose-only effect, or another doubt; inactive = no such curve, though single readings can be large; an effect the other way counts as inactive or inconclusive.

SMILES	ALOX15 inhib	Pol III holo inh	Hsp90 Hop PPI	TsaE inh	BRCT PPI red	BRCT PPI green
CCN1C[C@]2(C)CC[C@@H](O)[C@]34[C@@H]5CC6[C@@H](OC)C[C@@](O)([C@H]5[C@@H]6O)[C@@H](C[C@@H]23)[C@H]14	6%	-5%	-2%	i	0%	-1%
Cc1nc2cc(C(=O)N3CCC4(CC3)OCCO4)ccc2n1-c1cccc(F)c1	3%	-3%	-3%	i	-1%	0%
CCCCCn1c(N)c(C(=O)NCCN2CCOCC2)c2nc3ccccc3nc21	-20%	-1%	?	i	-1%	-1%
CC(C)=CCCC1(C)C=Cc2c(O)c3c(c(CC=C(C)C)c2O1)OC12C(=CC4CC1C(C)(C)OC2(C/C=C(/C)C(=O)O)C4O)C3=O (stereo not drawn)	20µM*	.	.	.	-3%	-3%
CCCCCCn1c(N)c(C(=O)NCCN2CCOCC2)c2nc3ccccc3nc21	16µM*	-6%	?	i	-4%	2%
C[C@H](N[C@@H](C)CCc1ccccc1)[C@H](O)c1ccc(O)cc1	10%	-4%	-1%	i	-1%	-2%
COc1ccc2c(c1)CCC1C2CC[C@]2(C)[C@H](NCCCCCCN3C(=O)C=CC3=O)CC[C@@H]12 (stereo partly drawn)	9%	-4%	-11%	i	2%	-1%
CO[C@@H]([CH2][Hg])CN1C(=O)c2ccccc2S1(=O)=O.Cn1c(=O)c2nc[nH]c2n(C)c1=O	?	-17%[11.4 µM]	-2%[11 µM]	i	2%[15.4 µM]	0%[15.4 µM]
CN(C)[C@@H]1C(=O)C(C(N)=O)=C(O)[C@]2(O)C(=O)C3=C(O)c4c(O)cccc4[C@](C)(O)[C@H]3C[C@@H]12	?	3.2µM*	-7%[11 µM]	i	?	?
Oc1ccc(Cl)cc1Cc1cc(Cl)ccc1O	13µM*	-2%	-3%	i	-1%	-3%
CCCCCCCCC(=O)NCc1ccc(O)c(OC)c1	25µM*!	-6%	-3%	i	2%	-2%
C=CC(C)=O	-7%	-6%	5%	i	1%	-1%
CC(=O)[O-].CC(=O)[O-].O.O.[Cd+2]	.	0.25µM*	-3%	?	0%	0%
Cc1ccccc1C1=NCC(=O)N(CC(=O)NCc2ccco2)c2sc3c(c21)CCCC3	25µM*	-3%	-7%	i	-4%	4%
CC(=O)[C@@H]1CC[C@@H]2[C@H]3CC[C@H]4C[C@@H](O)CC[C@]4(C)[C@@H]3C(=O)C[C@]21C	.	0%	-6%	i	.	.
CN1C[C@@H](CNC(=O)OCc2ccccc2)C[C@H]2c3cccc4c3c(cn4C)C[C@@H]21	.	-8%	-29%	i	.	.
C[CH2][Hg][S]c1ccccc1C(=O)O	1.3µM*	.	.	.	-2%	1%[3.08 µM]
CC(=O)[C@@H]1CC[C@H]2[C@H]3CC[C@H]4C[C@@H](O)CC[C@]4(C)[C@@H]3CC[C@]12C	-8%	19%	-4%	i	1%	-2%
COc1cc(CN2C(=O)NC(=O)C3(Cc4cc(C)ccc4N(C)C3)C2=O)cc(OC)c1 (stereo not drawn)	-14%	-3%	-1%	i	0%	-1%
CC1=C(O)C(=O)C=C2C1=CC=C1[C@]2(C)CC[C@@]2(C)C3C[C@](C)(C(=O)O)CC[C@@]3(C)CC[C@@]12C (stereo partly drawn)	4µM*	.	.	.	0%	-2%[3.08 µM]
COc1ccc2c(c1)CC1(CN2C)C(=O)NC(=O)N(CCc2ccccc2)C1=O (stereo not drawn)	16µM*	-4%	-12%	i	-1%	1%
Cl.Cl.Cl.Cl.Cl.Cl.N.N.N.N.NNNNN.NNNNN.O.O.[Ru].[Ru].[Ru]	21%[25.6 µM]	?	?	79µM*	1%	-2%
O=C(c1ccc2nc(-c3ccco3)c(-c3ccco3)nc2c1)N1CCC2(CC1)OCCO2	4µM*	?	-21%	i	-28%	-13%
CCCCCCCC(=O)Cl	-26%	6%	2%	i	-1%	-3%
CC(=O)[O][Hg][c]1ccccc1	0.013µM*	-3%	-2%	i	-2%	0%
SMILES	ALOX15 inhib	Pol III holo inh	Hsp90 Hop PPI	TsaE inh	BRCT PPI red	BRCT PPI green
C=CCN1CC[C@]23c4c5ccc(O)c4O[C@@H]2C(=O)CC[C@@]3(O)[C@H]1C5	-6%	-4%	-7%	i	1%	-2%
CC(C)=CCCC1(C)C=Cc2c(O)c3c(c(CC=C(C)C)c2O1)OC12C(=CC4CC1C(C)(C)OC2(C/C=C(/C)C(=O)O)C4=O)C3=O (stereo not drawn)	16µM*	.	.	.	1%	-1%[3.08 µM]
CC(C)CCCC1(C)C=Cc2c(O)c3c(c(CCC(C)C)c2O1)OC12C(CC4CC1C(C)(C)OC2(CCC(C)C(=O)O)C4O)C3=O (stereo not drawn)	?	.	.	.	-2%	2%[3.08 µM]
O=C(O)c1cc[c]([Hg][Cl])cc1	1.6µM*	-7%	-5%	i	2%	-1%
CCCCC/C=C\C/C=C\C/C=C\C/C=C\CCCC(=O)O	0.32µM*	.	.	.	0%	-4%
COc1cc2c(cc1OC)[C@@]13CCN4C=C5CCO[C@H]6CC(=O)N2[C@@H]1[C@@H]6[C@H]5C[C@H]43	13%[11.4 µM]	-6%[11.4 µM]	-4%[11 µM]	i	0%[15.4 µM]	0%[15.4 µM]
CCCC[N+]1(C)[C@@H]2CC(OC(=O)[C@@H](CO)c3ccccc3)C[C@H]1[C@H]1O[C@H]12 (stereo partly drawn)	-5%	-4%	-2%	i	-1%	-3%
Oc1ccc(Cl)cc1Cc1ccccc1	?	-1%	-1%	i	-2%	17%
N[C@@H](Cc1cc(O)c(O)cc1O)C(=O)O	?	0.4µM*	7.9µM*	i	?	?
CCN(CC)c1ncnc2c1ncn2[C@@H]1O[C@@H](COP(=O)(O)OP(=O)(O)C(Br)(Br)P(=O)(O)O)[C@H](O)[C@@H]1O	-9%	-3%	-21%	i	1%	-1%
CN(C)[C@@H]1C(=O)C(C(N)=O)=C(O)[C@@]2(O)C(=O)C3=C(O)c4c(O)cccc4[C@@](C)(O)[C@H]3[C@H](O)[C@@H]12	?	-2%	-7%	i	-6%	1%
N#C/C(=C\c1ccc(O)c(O)c1)C(N)=S	4µM*	-10%	?	i	0%	195%
COCCCn1c(N)c(C(=O)NCCC(C)C)c2nc3ccccc3nc21	-22%	-12%	25µM*	i	-3%	0%
Cc1cc(Cl)ccc1OCC(=O)N1CCN(C)CC1	2%	-3%	0%	i	0%	-2%
C[C@@H](Cc1ccc2c(c1)OC(C(=O)O)(C(=O)O)O2)NC[C@H](O)c1cccc(Cl)c1	5%	0%	-5%	i	0%	1%
NC(=O)CN1C[C@@H](O)CC1=O	7%	-10%	-8%	i	-2%	-3%
O=C(OCC#CCSc1nnc(-c2ccccc2)o1)c1ccco1	25µM*	-5%	7%	i	-2%	0%
CCNC(C)(C)[C@@H](SS)c1ccc(Br)cc1	-12%[11.4 µM]	-6%[11.4 µM]	-4%[11 µM]	i	0%[15.4 µM]	0%[15.4 µM]
CN1CCN(C(=O)COc2ccc3ccccc3c2Br)CC1	-6%	4%	2.5µM*	i	2%	-1%
c1ccc2c(c1)-c1cccc3cccc-2c13	5%	-3%	32µM*	i	-2%	-5%

Bioassay records: PubChem, National Center for Advancing Translational Sciences (NCATS)
